According to PubChem BioAssay AID504848 (National Center for Advancing Translational Sciences (NCATS), 2011):
The whole screen tested about 2,300 compounds, of which about 1,400 (61%) were called active. Roughly 29% stayed inconclusive and do not appear here. Calls come from the whole dose curve; as a rule, active = well fitted inhibition curve with a large enough effect; inconclusive = small, poorly fitted or top-dose-only effect, or effect the other way; inactive = no such curve, though single readings can be large or run the other way. So high a share suggests a set chosen from earlier hits. The list shows a part of the results.

Assay: Confirmation screen for delayed death inhibitors of the malarial parasite plastid, 96 hour incubation; note: nearly all actives have a fitted effect of over 60% in size
Conditions: P. falciparum luciferase growth in erythrocytes; series mostly up to 28.7 µM
How it was run: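 Two-generation (96 h, 37 C) exposure of P. falciparum carrying an integrated firefly luciferase reporter in erythrocytes, 0.1% parasitemia and 2% hematocrit final, Albumax-supplemented RPMI. Luminescence decrease measures growth inhibition.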
Potency is the fitted concentration of half-maximal effect.

Row | Structure (SMILES) | Potency
1 | CCOC(=O)c1c(S(=O)(=O)NCC(=O)N2CCN(c3ccccc3OC)CC2)c(C)n(C)c1C | 12.6 µM (active)
2 | Cn1c(=O)c([N+](=O)[O-])c(-n2ccnc2)c2ccccc21 | 14.1 µM (active)
3 | CCOc1ccc(C(=O)Nc2ccc(N3CCN(C)CC3)cc2)cc1 | 15.8 µM (active)
4 | Fc1ccc2cnc(-c3ccccc3)c(-c3ccc(C(F)(F)F)cc3)c2c1 | 14.1 µM (active)
5 | CS(=O)(=O)N1CCN(c2ccc(NC(=O)c3ccc([N+](=O)[O-])o3)cc2)CC1 | 7.08 µM (active)
6 | COc1ccc(Cc2nc3ccc(C(=O)NCCc4ccccn4)cc3o2)cc1OC | 11.2 µM (active)
7 | CCOC(=O)c1c(-c2cccc(C)c2)csc1NC(=O)c1c(-c2ccccc2)noc1C | 8.91 µM (active)
8 | Cn1c(CCN2CCCC2)nc2cc(NS(=O)(=O)c3ccccc3)ccc21 | 3.55 µM (active)
9 | C#CCOCCOCCOCCNc1nc(N2CCN(C(=O)Cn3cc(CC(C)O)nn3)CC2)nc(N2CCN(C(=O)[C@H](C)n3cc(CCCN=C(N)N)nn3)CC2)n1 (stereo partly drawn) | 15.8 µM (active)
10 | COc1cc(/C=C/C(=O)c2ccc(O)cc2)ccc1OCC#N | 10 µM (active)
11 | COc1ccc(/C=C2\CN(Cc3ccccc3)C/C(=C\c3ccc(OC)c(O)c3)C2=O)cc1O | 0.708 µM (active)
12 | CCOC(=O)c1cc(-c2ccccc2)sc1NC(=O)C(C)OC(=O)c1cccnc1Cl (stereo not drawn) | 6.31 µM (active)
13 | CC(C)(C)NC(=O)[C@H]1CN(Cc2cccnc2)CCN1C[C@@H](O)C[C@@H](Cc1ccccc1)C(=O)N[C@H]1c2ccccc2C[C@H]1O | 3.98 µM (active)
14 | Cc1ccc(S(=O)(=O)C2(C(=O)N3CCCCCC3)CC2)cc1 | inactive
15 | CCC(=O)Nc1cccc(C(=O)/C=C/c2cc(Br)ccc2OC)c1 | 7.94 µM (active)
16 | CCc1c(C(=O)NCCc2cccc(C)c2)[nH]c(C)c1C(C)=O | 12.6 µM (active)
17 | CCOc1cccc2sc(NC(=O)CCS(=O)(=O)c3ccccc3)nc12 | 5.62 µM (active)
18 | CC#CC#Cc1cccc(=O)o1 | 3.98 µM (active)
19 | OC1C2(Cc3ccccc3)CN3CCN(C2)CC1(Cc1ccccc1)C3 (stereo not drawn) | 2 µM (active)
20 | O=C(COc1ccc(Cl)cc1)Nc1cc(S(=O)(=O)N2CCCCC2)ccc1N1CCCCC1 | 5.01 µM (active)
21 | COc1ccc2c(C)c(CCC(=O)NC3CC3)c(=O)oc2c1C | 3.55 µM (active)
22 | Cc1cccc(NC(=S)/N=C(\N)Nc2nc(C)c3ccccc3n2)c1 | 12.6 µM (active)
23 | COc1ccc2[nH]cc(CCCN3C(=O)c4ccccc4C3=O)c2c1 | inactive
